Reference: ChEMBL document CHEMBL4513216, “Probing the Open Global Health Chemical Diversity Library for Multistage-Active Starting Points for Next-Generation Antimalarials” (ACS Infect Dis, 2020)
In all, about 68,000 compounds went through this assay and about 2,700 (4%) showed an effect of 50% or more. The full list was thinned out, with strong results kept by preference.

Each compound was assayed on Plasmodium berghei (assay: Screen against P. berghei liver stage (PbLuc), transformed with Luciferase, at 2uM). Settings: tested at 2 uM.
Assay type: functional, HepG2

SMILES | INHIBITION [%]
CC1CN(Cc2nc(Cc3ccccc3F)no2)CCN1C (stereo unspecified) | 17.25
CCN1CCCC12CCCN(c1ncccn1)C2 (stereo unspecified) | -23.31
COCc1cncc2c1CCN(C(=O)c1ccoc1C)C2 | 34.02
CCn1cnnc1CNC(=O)c1cc(Cl)ccc1O | 2.1
O=C(Nc1ccccc1)N1C[C@@H]2C[C@H](C(=O)N3CCOCC3)[C@H](C1)O2 | 24.15
COc1cccc2ccc(CN3CCN(c4ccncc4)CC3)nc12 | 65.42
Cc1noc([C@H]2C[C@H]3OCC[C@H]3N(C3CCC3)C2)n1 | 44.94
Cc1nn2cnnc2c(C)c1CCC(=O)Nc1nc2c(s1)CCC2 | -4.37
Fc1cccc(-c2nnn3c2COC(CNCc2nccs2)C3)c1 (stereo unspecified) | -19.51
Cn1nc(C2CCCN(Cc3cccc(F)c3)C2)c2nccnc21 (stereo unspecified) | -13.37
COCc1nc(C(=O)NS(=O)(=O)c2cc(C)ccc2C)cs1 | 25.74
CC(=O)NC(Cc1c[nH]c2cc(F)ccc12)C(=O)Nc1nonc1C (stereo unspecified) | 46.43
O=C(CCc1c[nH]cn1)N1CC[C@@H](c2ccc3ccccc3c2)[C@H](O)C1 | 43.1
COC(C)(C)CNC(=O)N1CCCC1c1c(C)n[nH]c1C (stereo unspecified) | 22.83
CC(C)NS(=O)(=O)c1cc(C(=O)O)cc(-c2ccccc2CN(C)C)c1 | 58.24
Cn1c(CN2CCCC2c2noc(C3CC3)n2)cc(=O)n(C)c1=O (stereo unspecified) | 12.91
Cc1c(C(=O)NCCC(=O)N2CCCC2)cccc1-c1ccccn1 | 59.67
Cc1nc(N2CCCC2)nc2c1CCN(C(=O)NC(C)C)CC2 | -4.2
Cc1cc(N2Cc3cnn(CCO)c3C2)nc(-c2ccccc2)n1 | 67.53
CCc1ocnc1C(=O)N1CCCC1c1noc(C2CC2)n1 (stereo unspecified) | 43.85
Cc1ncsc1C(=O)NC1CCN(Cc2ccc(C(F)(F)F)cc2)CC1 | 74.35
CCO[C@H]1COC[C@@H]1NC(=O)c1c[nH]nc1C1CCCCC1 | -73.93
Cc1cc(C)n2c(CCCNS(=O)(=O)c3ccc(F)cc3)nnc2n1 | 6.62
O=C1CC2(CCN(c3nncs3)C2)CN1c1ccccc1 (stereo unspecified) | -5.44
O=C1CCN(C(=O)C2(c3ccc(F)cc3)CCCCC2)CCN1 | -41.64
O=C(NC1CCC(O)CC1)c1ccc2nc(-c3ccccc3)cn2c1 (stereo unspecified) | 2.17

SMILES | INHIBITION [%]
CCCNC(=O)C(C)Oc1ccc(F)cc1 (stereo unspecified) | 23.68
COC[C@]12COC[C@H]1CN(C(=O)C1CC(F)(F)C1)C2 | -22.65
COc1c[nH]c(C(=O)N2CCN(c3ccc(Cl)cc3)CC2)cc1=O | 5.28
CCc1noc(C(C)N2CCN(c3ncnc4sccc34)CC2)n1 (stereo unspecified) | 52.89
CCc1nccn1C1CCCN(C(=O)c2ccc3c(c2)OCCO3)C1 (stereo unspecified) | -14.17
COCc1nc(C2CC2)nn1-c1ccccc1Cl | 72.05
Cc1ccsc1C(O)CNS(=O)(=O)Cc1ccc(F)cc1 (stereo unspecified) | -10.98
COCCN(CCOC)c1ncc(C#N)cc1Cl | 1.42
COc1ccc(Cn2cc(C(=O)N(C)Cc3cnccn3)nn2)cc1 | -21.09
Cc1cc(S(=O)(=O)N2CC[C@@H](O)C2)c(Cl)cc1F | -54.78
CN(Cc1ccco1)C[C@H]1OC[C@@H]2CCN(Cc3cccs3)C[C@@H]21 | -2.83
Cn1cc(C2CCCN2C(=O)CS(=O)(=O)C2CCCC2)cn1 (stereo unspecified) | -0.06
Cc1ncccc1NC(=O)C1=NOC2(CCN(Cc3nccs3)C2)C1 (stereo unspecified) | 16.87
Cc1nc(CCNC(=O)NCC(c2ccco2)N(C)C)cs1 (stereo unspecified) | 34.73
CC(NCc1ccc(-c2ccc(F)cc2)o1)c1nnc2n1CCC2 (stereo unspecified) | -40.26
CCC[C@@H]1CN(Cc2c[nH]nc2-c2ccc(OC)cc2)C[C@H]1NC(C)=O | 42.4
Cc1ccc(O)c(C(=O)N2CCOCC2c2c(C)n[nH]c2C)c1 (stereo unspecified) | 24.02
Cc1n[nH]c2c1C(c1ccncc1)SCC(=O)N2 (stereo unspecified) | 19.08
CC[C@@H]1N(Cc2ccc(F)cc2)CCC[C@]12CCC(=O)N2C | 25.46
O=C(Nc1ccc(Cl)cn1)c1nn(C2CCS(=O)(=O)C2)c2c1CCCC2 (stereo unspecified) | 66.3
O=S(=O)(NCC1(O)CCCC1)c1ccccc1Br | 32.07
COc1ccccc1C(C)(C)NC(=O)c1ccc(F)c(NC(C)=O)c1 | 38.49
CCN1CC2(CC1=O)CN(C(=O)c1cccs1)CCN(C(=O)N(C)C)C2 (stereo unspecified) | -48.39
COCCO[C@H]1CCN(C(=O)c2ccno2)[C@H]1Cc1cnn(C)c1 | 1.02
CCS(=O)(=O)CCCN1CCSCC1c1ccc(Cl)cc1 (stereo unspecified) | 52.98
